Source: PubChem BioAssay
PAX8 inh HTS: inhibitors of PAX8 transcriptional activity in RMG-I cells. RMG-I TPO-luciferase reporter, SteadyGlo, 24 h. inhibition, % at 12.6 µM. actives 1.2% (n = 360,000). AID 652154;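 active = mean replicate inhibition at least 60% with every replicate also reaching 60%; inconclusive = only one of the two criteria is met; inactive = mean below 60% and not all replicates reaching 60%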;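 note: luciferase light reporting Pax8 driven TPO promoter activity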
Env fusion inh: HIV envelope-mediated fusion inhibition; HeLa-JRFL Env/CEM21 cell fusion, luciferase; inhibition, % at 12.3 µM; actives 1.1% (n = 360,000); AID 651610;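 active = mean replicate inhibition score of at least 50 and every replicate individually at or above 50; inconclusive = only one of the two criteria met; inactive = mean below 50 and not all replicates reaching 50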
miR122 inh: blocks miR-122 activity in Huh7 sensor cells; Huh7 miR-122 Renilla luciferase sensor, 48 h; neutral wells = 0, positive control = 100; activation (reporter increase), % at 12.5 µM; actives 0.3% (n = 340,000);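 active = mean replicate activation score at least 90 and every replicate individually at or above 90; inconclusive = only one of the two criteria met; inactive = neither criterion met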;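 note: higher luciferase means less miR-122 activity so hits act as miR-122 inhibitors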
EWS-Fli inh: blocks EWS/Fli oncoprotein-driven transcription; A673 NR0B1-luciferase reporter, viability-normalised; inhibition, % at 12.6 µM; actives 0.67% (n = 350,000);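 active = mean inhibition of at least 50% after viability correction, with every replicate also passing that limit; inconclusive = mean reaches 50% but only one of two replicates passes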;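 note: firefly luciferase signal divided by Alamar Blue viability fluorescence both relative to DMSO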
Statin myotox sup: protects C2C12 myotubes from simvastatin toxicity; ATP luminescence, 48 h; scaled: DMSO 0, geranylgeraniol control 100; actives 0.78% (n = 330,000); rescue of ATP level, % at 7.49 µM;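 active = mean ATP rescue above about 67%, or every replicate alone reaching that limit, limit read from the data, passing the limit was not always enough; inconclusive = no clear call, values can overlap the other calls; inactive = mean under the limit and some replicate under it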;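 note: myotubes were challenged with 10 µM simvastatin during compound exposure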
INS-1E GSIS act: primary screen for activators of insulin secretion dependent on glucose, INS-1E cells, GLuc reporter luminescence | activation, % at 16.6 µM | actives 0.61% (n = 370,000) | INS-1E GLuc reporter insulin secretion, 2-3 h | AID 743287;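 active = lowest replicate activation of at least 40%, so every replicate reaches that level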
A number is an active result; – = inactive; ? = inconclusive; · = not tested or not shown; [ ] = dose if it differs, or a comment. Sampled rows, rich in hits. Any-hit rate of the full collection: about 3.1%.

SMILES	PAX8 inh HTS	Env fusion inh	miR122 inh	EWS-Fli inh	Statin myotox sup	INS-1E GSIS act
C[C@@H]1CN([C@H](C)CO)C(=O)c2cc(NC(=O)CCCCCC(=O)Nc3ccccc3N)ccc2O[C@@H]1CN(C)C(=O)Nc1ccccc1	·	·	·	·	·	–
COc1ccc(NC(=O)Nc2ccc3c(c2)CC(=O)N([C@@H](C)CO)C[C@@H](C)[C@H](CN(C)Cc2ccc(Cl)c(Cl)c2)O3)cc1	72	–	–	–	–	–
C[C@@H]1CN([C@H](C)CO)C(=O)Cc2cc(NS(=O)(=O)c3ccc(F)cc3)ccc2O[C@H]1CN(C)CC1CCCCC1	·	·	–	–	108	–
O=S(=O)(Cc1ccccc1)NCC[C@@H]1CC[C@H](NS(=O)(=O)c2ccc(F)cc2)[C@H](CO)O1	·	·	·	·	–	–
CC(C)C[C@H]1CNC(=S)N1C[C@H]1CCCN1C[C@H](Cc1ccccc1)N1C[C@H](Cc2ccc(O)cc2)N(CC2CCCCCC2)C1=S	–	–	–	–	–	·
COc1ccc(CCNC(=O)CN2c3cccc4cccc(c34)S2(=O)=O)cc1OC	–	–	·	·	–	98
C[C@H](CO)N1C[C@H](C)[C@@H](CN(C)C(=O)NC2CCCCC2)Oc2cc(C#Cc3cccc(F)c3)ccc2S1(=O)=O	–	–	–	–	–	–
O=C1NC[C@H](CCCCN2C[C@H](Cc3ccc(O)cc3)N(Cc3ccccc3)C(=O)C2=O)N(CCc2ccc(O)cc2)C1=O	–	–	·	–	·	–
COc1ccc2c3c([nH]c2c1)[C@@H](CO)N(C)CC31CCN(C(=O)NC(C)C)CC1	·	·	·	–	·	–
Cc1noc(C)c1S(=O)(=O)Nc1ccc2c(c1)C(=O)N([C@@H](C)CO)C[C@H](C)[C@@H](CN(C)C(=O)Nc1ccc(C(F)(F)F)cc1)OCCCC[C@@H](C)O2	65	–	–	–	·	–
COc1ccc([N+](=O)[O-])c(S(=O)(=O)c2ccccc2)n1	102.7	–	–	–	·	·
COCC(=O)N1CCCCN2[C@H](CO)[C@H](c3ccc(-c4ccc(C)cc4)cc3)[C@H]2C1	–	·	–	–	–	–
COC(=O)c1ccccc1NC(=O)c1ccccc1OC	·	·	–	·	124	·
CCCNC(=O)C[C@H]1C[C@H]2c3cc(NC(=O)Cc4ccncc4)ccc3O[C@H]2[C@H](CO)O1	–	88[16.7 µM]	–	–	–	–
C[C@H](NC(=O)C[C@H]1CC[C@H](NC(=O)Nc2ccc3c(c2)OCO3)[C@H](CO)O1)c1ccccc1	–	–	–	–	–	–
O=C(C[C@@H]1C=C[C@@H](NC(=O)c2cccc(F)c2)[C@@H](CO)O1)NCCN1CCCC1	–	–	·	–	–	–
C[C@@H]1CN([C@H](C)CO)C(=O)CCCn2cc(nn2)CO[C@H]1CN(C)Cc1cccc2c1OCCCO2	·	–	–	–	–	–
COCC(=O)Nc1ccc2c(c1)C(=O)N(C)C[C@H](OC)[C@@H](C)CN(CC1CCCCC1)[C@H](C)CO2	·	·	–	–	–	–
C[C@@H]1CCCCO[C@H](CN(C)CC2CCCCC2)[C@H](C)CN([C@H](C)CO)C(=O)c2cc(NC(=O)Nc3cccc4ccccc34)ccc2O1	–	–	–	87	·	–
C[C@@H]1CCCCO[C@@H](CN(C)C(=O)c2ccccc2)[C@H](C)CN([C@@H](C)CO)C(=O)c2cc(NS(=O)(=O)c3cccs3)ccc2O1	–	–	–	–	90	–
COc1cc2c(cc1OC)C(C1C(=O)CC(C)(C)CC1=O)N(C(=O)CCl)CC2 (configuration not stated)	–	–	·	–	·	–
CC(=O)N(C)C[C@@H]1Oc2ncc(-c3ccc(F)cc3)cc2C(=O)N([C@@H](C)CO)C[C@H]1C	·	–	–	–	–	–
CC(C)NC(=O)N(C)C[C@H]1OCCCC[C@H](C)Oc2ccc(NC(=O)Nc3ccc(C(F)(F)F)cc3)cc2C(=O)N([C@H](C)CO)C[C@H]1C	–	–	–	–	·	–
Cc1sc(NC(=O)c2sc3nc4c(C)cccc4cc3c2N)c(C#N)c1C	·	–	–	·	·	·
Cc1cccc(C(=O)Nc2ccc(C(=O)/C=C/c3cccnc3)cc2)c1	–	–	–	·	–	–
SMILES	PAX8 inh HTS	Env fusion inh	miR122 inh	EWS-Fli inh	Statin myotox sup	INS-1E GSIS act
COc1cc2oc(=O)cc(-c3cccc(-c4cccc(C)c4)c3)c2c(OC)c1OC	–	57	–	–	–	–
CCN(CC)c1ccc(/C=N/N=C(N)N)c(O)c1	–	–	·	54	·	–
O=C(O)CCC(=O)Nc1nnc(C(F)(F)F)s1	·	·	–	·	114.8	·
C[C@@H]1CCCCO[C@@H](CN(C)Cc2ccccc2)[C@H](C)CN([C@@H](C)CO)C(=O)c2cc(NC(=O)Nc3ccc(C(F)(F)F)cc3)ccc2O1	106	?	–	–	·	–
C/C(=N/NS(=O)(=O)c1ccc(F)cc1)c1ccc(NC(=O)c2ccc(C)o2)cc1	·	·	132.1	·	–	–
CCN(CCCNC(=O)C1CCCN(S(=O)(=O)CC)C1)c1cccc(C)c1 (configuration not stated)	·	·	–	·	–	·
COc1ccc(NC(=O)C2(C)Cc3c(-c4ccc5c(c4)OCO5)ccnc3O2)cn1 (configuration not stated)	–	–	–	64	–	·
C[C@@H]1CN([C@@H](C)CO)C(=O)c2cc(NS(=O)(=O)c3ccc(Cl)cc3)ccc2O[C@@H](C)CCCCO[C@@H]1CN(C)C(=O)Nc1cccc2ccccc12	–	–	–	–	142.0	–
O=CN1CCN(C(C(=O)NC2CCCCC2)c2ccc(Cl)cc2)CC1 (configuration not stated)	–	–	–	–	–	–
CCN(CCC(=O)O)c1ccccc1	·	·	–	·	–	63
CC[C@@]1(C(=O)OC)N[C@H](CN(C)C(=O)COc2ccccc2)[C@@H]2C(=O)N(Cc3ccccc3)C(=O)[C@@H]21	–	69	·	–	–	–
CC(C)CCN(C(=O)c1csnn1)C(C(=O)NC1CCCC1)c1ccc(F)cc1 (configuration not stated)	–	76.2	·	–	–	–
C[C@H]1CN([C@@H](C)CO)C(=O)c2cccc(NC(=O)c3ccc(-c4nccs4)cc3)c2O[C@H]1CN(C)Cc1ccc(C(=O)Nc2ccccc2N)cc1	·	–	–	–	·	–
Cc1noc(C)c1NC(=O)N[C@@H]1C=C[C@@H](CC(=O)NCCCN(C)C)O[C@H]1CO	·	·	·	·	–	–
COc1ccc(OC)c(Nc2c3ccccc3nc3ccccc23)c1	–	–	–	–	–	–
COc1ccc(C(=O)Nc2nc3c(s2)CCCC3)cc1S(=O)(=O)N1CCCc2ccccc21	–	–	115	·	·	–
O=C(CC1CC1)Nc1ccc2c(c1)[C@H]1C[C@H](CC(=O)N3CCOCC3)O[C@@H](CO)[C@H]1O2	–	–	–	–	–	–
O=C(/C=C/c1ccccc1)CC(O)(c1ccccc1)C(F)(F)C(F)F (configuration not stated)	·	·	–	66	–	–
CCN(CC)c1ccc(C2C(C(=O)OCCOC)=C(C)NC3=C2C(=O)CC(C)(C)C3)cc1 (configuration not stated)	·	·	95.1	·	–	·
CNc1nc2c(c(=O)n(C)c(=O)n2C)n1Cc1ccccc1	·	69	–	·	–	·
O=[N+]([O-])c1ccccc1S(=O)(=O)Nc1ccc(-c2ccc3nncn3n2)cc1	·	–	·	–	·	49
